Rows were chosen to be rich in hits. Some 2.4% of all compounds tested hit in one or more screens of this group.
D2 PAM-1 = potentiates the human D2 dopamine receptor allosterically. P14416. DiscoveRx D2 beta-arrestin cells, luminescence, 90 min; 100% = 57 uM dopamine signal. potentiation, % (concentration not given with the values). hit rate 0.23% among 360,000. AID 624464; in the data active means potentiation above about 50%; inconclusive means mostly about 30% to 49%
Target sequence (P14416 whole entry, looked up): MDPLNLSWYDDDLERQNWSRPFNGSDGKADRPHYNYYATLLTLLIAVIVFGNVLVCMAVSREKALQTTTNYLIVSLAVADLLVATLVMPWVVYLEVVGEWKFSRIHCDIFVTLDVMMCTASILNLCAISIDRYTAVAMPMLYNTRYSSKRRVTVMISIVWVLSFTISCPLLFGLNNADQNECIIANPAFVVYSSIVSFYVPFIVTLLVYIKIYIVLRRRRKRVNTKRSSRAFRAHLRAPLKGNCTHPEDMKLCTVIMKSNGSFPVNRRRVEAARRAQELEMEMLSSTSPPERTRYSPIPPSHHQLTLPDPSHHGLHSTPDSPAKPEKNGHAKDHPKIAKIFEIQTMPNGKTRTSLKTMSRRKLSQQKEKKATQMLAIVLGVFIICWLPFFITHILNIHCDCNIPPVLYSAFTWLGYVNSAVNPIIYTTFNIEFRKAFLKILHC
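PathHunter D2 cells, attached overnight at 37 deg C, received compound in DMSO plus dopamine at EC20 (50 nM final) for 90 min at 37 deg C. Beta-arrestin recruitment was read as luminescence after 1 h with detection reagent at ambient temperature.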
D2 ag-1 = human D2 receptor agonism in beta-arrestin assay | P14416 | activation, % (no concentration beside the values) | DiscoveRx PathHunter D2 beta-arrestin, luminescence, 90 min; 100% = 57 uM dopamine signal | hit rate 0.084% among 360,000; in the data active means activation above about 40%; inconclusive means between about 15% and that limit
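Agonist mode: compounds alone added to overnight-plated D2 PathHunter cells for 90 min at 37 C, with 57 uM final dopamine (EC100) defining full response. Beta-arrestin recruitment detected by chemiluminescent reagent, read after 1 h at ambient temperature.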
D2 antagonist = D2 dopamine receptor (human) antagonism; P14416; HEK293 TREx D2 cells, calcium flux, dopamine EC80; inhibition, % at 10 µM; hit rate 2% among 340,000; in the data active means inhibition above about 30%; inactive means below that, where a call was filed; further: 0% is about no effect
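Read-out: kinetic calcium fluorescence (1 cycle/s) in inducible HEK293 T-REx D2 cells after an EC80 dopamine addition that followed 180 s compound preincubation. Loss of the dopamine response indicates antagonism.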
D2 ag-2 = activates the human D2 dopamine receptor; P14416; HEK293 T-REx D2 cells, calcium flux agonist mode; activation, % at 2 µM; hit rate 0.53% among 340,000; AID 485358;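 active means activation over 3 SD above normal in the single-dose calcium agonist read, cut at about 30% in these data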; further: 0% is about no effect
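Tetracycline-induced HEK293 T-REx cells with force-coupled D2 receptor, plated overnight at 30 C, loaded with no-wash calcium dye. After a 10 s baseline, compound was pin-added and calcium flux read kinetically for 180 s; calcium rises flagged agonists.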
D2 PAM-2 = D2 dopamine receptor (human) potentiation. P14416. hit rate 0.34% among 340,000. HEK293 T-REx D2, calcium flux, EC20 dopamine potentiation. potentiation, % at 10 µM;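 active means potentiation over 3 SD above the plate norm, cut at about 30% in these data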; further: 0% is about no effect
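Calcium flux readout, no-wash dye, 1 read/s. Inducible HEK293 Trex D2 line, overnight 30 C. Compound alone 180 s (agonist flags), then EC20 dopamine, another 180 s to score potentiation.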
* marks the source's active call; other numbers are inactive results; u = inconclusive; x = not tested or not shown.

SMILES	D2 PAM-1	D2 ag-1	D2 antagonist	D2 ag-2	D2 PAM-2
CCN(CC)S(=O)(=O)c1ccc2c(c1)N(CC(=O)Nc1ccc(F)cc1F)C(=O)C1CCCN21 (stereo unspecified)	x	x	x	0	0
CN1/C(=C\C=C2/SC(=S)NC2=O)C(C)(C)c2ccccc21	-14	-11	16	41*	-8
Cc1ccc(-c2noc(CNC(=O)COc3cc(C)c(Br)c(C)c3)n2)cc1	x	x	x	1	-2
CCc1ccc(N2CCN(CCNC(=O)Nc3ccccc3)CC2)cc1	10	8	74*	x	x
COc1ccccc1CNC1CCN(Cc2ccccc2)CC1	-14	-4	x	x	x
COCc1nnc(NC(=O)c2ccc(OC)cc2OC)s1	-6	-5	39*	-1	38*
COc1ccc(NC(=O)CSc2nnc3ccc(-c4ccccn4)nn23)cc1OC	-18	-5	30*	0	-10
CCC(COC)Oc1cc(NCc2ccccc2)c2ncn(C(C)C)c2c1 (stereo unspecified)	2	65*	-5	0	15
CCOC(=O)CSc1nnc(CNC(=O)c2cccc(C)c2)n1-c1ccccc1OC	-1	0	x	x	-3
COc1ccc2cc(S(=O)(=O)c3ccccc3F)c(=O)oc2c1	x	x	x	0	2
NC(=O)CC(NC(=O)c1ccc(Cl)cc1)C(=O)NCCc1ccc(S(N)(=O)=O)cc1 (stereo unspecified)	-4	10	10	0	-5
CC(=O)OC[C@H]1O[C@H](CCO/N=C(\C)CCN2CCCc3nc(C)c(C)cc32)C=C[C@@H]1OC(C)=O	x	x	78*	65*	-24
CCC(Oc1ccccc1)C(=O)Nc1cc(-c2ccccc2F)nn1-c1ccccc1 (stereo unspecified)	x	x	x	0	-1
COc1ccc(Cn2c(C)nc3oc4cc(OC)ccc4c(=O)c3c2=O)cc1	-38	-6	72*	0	-11
Cc1ccccc1C(=O)NC(=S)Nc1ccccc1C(F)(F)F	0	-2	50*	1	7
Cc1oc(-c2ccccc2F)nc1CSCC(=O)NCc1ccc2c(c1)OCO2	8	-4	-4	-3	33*
O=C(NCc1ccccc1Cl)NC(=O)c1ccccc1	-3	1	33*	0	-13
CC(=O)Nc1cccc(NC(=O)c2cc3c(=O)n4cccc(C)c4nc3n2C)c1	x	x	x	-2	-3
CC(=O)C(=Nc1ccc(Cl)cc1Cl)NNc1cccc(Cl)c1	125*	u	-15	-1	-6
CC1=C(C(=O)Nc2ccccc2)C(c2cccs2)n2nnnc2N1 (stereo unspecified)	-8	-2	36*	-1	2
Cc1ccccc1-c1noc(C23CC4CC(CC(C4)C2)C3)n1	-9	-1	75*	1	-26
COCCCNC(=S)NC1CC2CCC(C1)N2Cc1ccccc1 (stereo unspecified)	-16	-4	28	0	-12
CCOc1ccc(/C=N/NC(=O)C(OC)c2ccccc2)cc1 (stereo unspecified)	4	1	0	0	5
COc1cccc(Cn2c(=O)n(Cc3ccco3)c(=O)c3oc4ccccc4c32)c1	x	x	x	1	-8
CN(Cc1ccccc1)c1ccc2cc(S(=O)(=O)N3CCCCC3)ccc2n1	x	x	x	x	7
SMILES	D2 PAM-1	D2 ag-1	D2 antagonist	D2 ag-2	D2 PAM-2
COC(=O)c1cc2oc3ccccc3c2n1Cc1nc(-c2ccccc2Cl)oc1C	x	x	x	0	-6
OCCCN1CCN(CCCOc2ccccc2-c2ccccc2)CC1	-33	-5	53*	0	-29
CCOC(=O)c1ccc(NC(=O)c2c(NCc3cccs3)sc3c2CCCCC3)cc1	x	x	x	0	12
Cc1ccc(C)c(N2CCN(C(=O)c3c4c(nc5ccccc35)C(=O)N(C3CCCCC3)C4)CC2)c1	x	x	x	x	10
CC(=O)Nc1ccc(S(=O)(=O)c2ccc([N+](=O)[O-])cc2)cc1	-3	53*	-2	0	-1
CCOC(=O)CNC(=O)c1cc2c(=O)n(CC)c3ccccc3c2s1	x	x	x	1	10
CCc1ccccc1NC(=O)NC1CCCCC1	-28	-2	x	x	x
CC(C)(C)C1CCc2c(sc(NC(=O)c3cc4ccccc4c(=O)o3)c2C(N)=O)C1 (stereo unspecified)	x	x	x	0	11
OC1CCCN(c2c3c(nc4cc(-c5cccc(F)c5)nn24)CCCC3)C1 (stereo unspecified)	2	0	47*	0	0
COc1ccc(/C(N)=N/OC(=O)c2ccc(C)c([N+](=O)[O-])c2)cc1	132*	u	0	0	-1
CC(C)c1ccccc1OCC(=O)N(C)CC(=O)Nc1ccc(F)cc1	-46	-3	56*	0	-22
Cc1ccc(NC(=O)Nc2nc(-c3ccc(C)s3)cs2)cc1	0	3	-11	1	45*
CCCc1ccc(OCC(O)CN2CCc3ccccc3C2)cc1 (stereo unspecified)	-83	1	x	x	x
CCNC(=S)NC1CC2CCC(C1)N2Cc1ccccc1 (stereo unspecified)	-27	2	57*	1	-21
C=CCOc1ccccc1CN1CCC(C(=O)Nc2cccc(-c3ccn[nH]3)c2)CC1	-33	0	92*	1	-4
O=C(COC(=O)/C=C/c1ccc(Cl)cc1)NC(=O)NCc1ccccc1	-11	5	44*	1	1
Cc1ccc(-c2nc(CS(=O)(=O)CC(=O)Nc3ccc(Br)cc3F)c(C)o2)cc1	x	x	x	-1	-9
CCOC(=O)N1CCc2c(sc3c2c(=O)n(-c2ccc(Cl)cc2)c(=O)n3CC(=O)Nc2ccccc2)C1	x	x	x	0	-6
CS(=O)(=O)N(CC(=O)Nc1cccc([N+](=O)[O-])c1)c1ccccc1	-7	-6	-25	-1	1
COC(=O)CCC(=O)OC1(C)C(=O)C=C2C=C(C3CC3)N(Cc3ccc(OC)cc3)C=C2C1=O (stereo unspecified)	9	7	10	0	16
CC(=O)c1cccc(NC(=O)NCCc2c[nH]c3ccccc23)c1	-10	-1	-6	-1	-6
O=c1[nH]c2ccccc2n1CCCN1CCCCC1	-20	1	20	0	-21
O=C(Nc1nnc(S(=O)(=O)N2CCCC2)s1)c1ccccc1Cl	-2	-5	35*	-2	-4
COc1cccc(NCc2ccc([N+](=O)[O-])s2)c1	50*	10	-29	0	19
CC(NCC(O)c1ccc([N+](=O)[O-])cc1)C12CC3CC(CC(C3)C1)C2 (stereo unspecified)	-7	-7	38*	0	20
COc1cc2ccccc2nn1	-6	-2	-5	1	12
CCCn1c(=O)c2sccc2n2c(CCCC(=O)Nc3ccc(Oc4ccccc4)cc3)nnc12	x	x	x	x	2
COc1cccc(C2NC(=O)NC(C)=C2C(=O)Nc2ccc(C)cc2)c1OC (stereo unspecified)	-19	-3	31*	0	-4
